A short description of assay [1]: qHTS of pediatric cancer cell lines to identify multiple opportunities for drug repurposing: Primary screen for SJ-GBM2 cells (AID 1347091). Further: potency means the concentration at half of the fitted maximal effect. An outline of the steps: (§1)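 Viability measured as metabolically active cells via CellTiter-Glo luminescence following 48 hours of compound exposure, 11-point dilutions in confirmatory testing. 500-1,000 cells/well plated 5 hours before dosing; controls were DMSO and 2.3 µM bortezomib.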

Assay [2] in a line: qHTS of pediatric cancer cell lines to identify multiple opportunities for drug repurposing: Primary screen for A673 cells (AID 1347092). Further: nearly all actives have a fitted effect of over 45% in size. Further: potency means the concentration at half of the fitted maximal effect. In outline: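 Luminescence from CellTiter-Glo, taken after 15 min at room temperature, served as the proxy for metabolically active cells following 48 h treatment. Both potency and efficacy were taken from curves fitted to the titration data.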
For orientation: In qHTS, concentration-response curves come from the screen itself.

Assay [3] in a line: qHTS of pediatric cancer cell lines to identify multiple opportunities for drug repurposing: Primary screen for SK-N-MC cells (AID 1347093). Further: potency means the concentration at half of the fitted maximal effect. In outline:
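Metabolically active cells were quantified by ATP-dependent luminescence (CellTiter-Glo, 15 min at room temperature) following 48 h treatment. Cells had been plated at 500-1,000 per well and settled for 5 h beforehand.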

Assay [4] is described as follows: qHTS of pediatric cancer cell lines to identify multiple opportunities for drug repurposing: Primary screen for BT-37 cells (AID 1347094). Further: potency means the concentration at half of the fitted maximal effect. An outline of the steps:
(§2)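 Luminescence from CellTiter-Glo served as readout of metabolically active cells after 48 h compound exposure. Titrations: MIPE 11-point, from 0.78 nM; NPC 8-point, from 0.59 nM (final). Concentration-response curves came straight from the primary screen.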

Assay [5] in a line: qHTS of pediatric cancer cell lines to identify multiple opportunities for drug repurposing: Primary screen for NB-EBc1 cells (AID 1347095). Further: potency means the concentration at half of the fitted maximal effect. In outline: as §2
Assay [6] is described as follows: qHTS of pediatric cancer cell lines to identify multiple opportunities for drug repurposing: Primary screen for U-2 OS cells (AID 1347096). Further: nearly all actives have a fitted effect of over 50% in size. Further: potency means the concentration at half of the fitted maximal effect. An outline of the steps:
(§3)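 Viability after 48 h compound treatment at 37C, 500-1,000 cells/well, read as ATP luminescence with CellTiter-Glo. Primary screens used 11-point (MIPE, 0.78 nM-46 µM) or 8-point (NPC, 0.59 nM-46 µM) final concentrations; follow-up screens used 11-point dilutions.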

The nature of assay [7]: qHTS of pediatric cancer cell lines to identify multiple opportunities for drug repurposing: Primary screen for Saos-2 cells (AID 1347097). Further: nearly all actives have a fitted effect of over 40% in size. Further: potency means the concentration at half of the fitted maximal effect. In outline:
as §2

Assay [8] is described as follows: qHTS of pediatric cancer cell lines to identify multiple opportunities for drug repurposing: Primary screen for SK-N-SH cells (AID 1347098). Further: nearly all actives have a fitted effect of over 65% in size. Further: potency means the concentration at half of the fitted maximal effect. An outline of the steps: (§4)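 Cells (500-1,000/well) rested 5 h, then received compounds for 48 h; metabolically active cells were measured by CellTiter-Glo luminescence. Final concentrations spanned up to 46 µM (MIPE, 11-point) or 0.59 nM-46 µM (NPC, 8-point) in primary screens, 11-point in follow-ups.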

The nature of assay [9]: qHTS of pediatric cancer cell lines to identify multiple opportunities for drug repurposing: Primary screen for NB1643 cells (AID 1347099). Further: nearly all actives have a fitted effect of over 50% in size. Further: potency means the concentration at half of the fitted maximal effect. In outline: as §2
Assay [10] in a line: qHTS of pediatric cancer cell lines to identify multiple opportunities for drug repurposing: Primary screen for LAN-5 cells (AID 1347100). Further: potency means the concentration at half of the fitted maximal effect. An outline of the steps:
as §3

Assay [11] is described as follows: qHTS of pediatric cancer cell lines to identify multiple opportunities for drug repurposing: Primary screen for BT-12 cells (AID 1347101). Further: nearly all actives have a fitted effect of over 25% in size. Further: potency means the concentration at half of the fitted maximal effect. An outline of the steps:
as §4

Assay [12] in a line: qHTS of pediatric cancer cell lines to identify multiple opportunities for drug repurposing: Primary screen for Rh18 cells (AID 1347102). Further: nearly all actives have a fitted effect of over 65% in size. Further: potency means the concentration at half of the fitted maximal effect. In outline:
as §3

Assay [13] can be described thus: qHTS of pediatric cancer cell lines to identify multiple opportunities for drug repurposing: Primary screen for OHS-50 cells (AID 1347103). Further: nearly all actives have a fitted effect of over 40% in size. Further: potency means the concentration at half of the fitted maximal effect. An outline of the steps:
as §4

Assay [14] can be described thus: qHTS of pediatric cancer cell lines to identify multiple opportunities for drug repurposing: Primary screen for RD cells (AID 1347104). Further: nearly all actives have a fitted effect of over 55% in size. Further: potency means the concentration at half of the fitted maximal effect. In outline:
as §2

A short description of assay [15]: qHTS of pediatric cancer cell lines to identify multiple opportunities for drug repurposing: Primary screen for MG 63 (6-TG R) cells (AID 1347105). Further: nearly all actives have a fitted effect of over 50% in size. Further: potency means the concentration at half of the fitted maximal effect. In outline:
as §2

The nature of assay [16]: qHTS of pediatric cancer cell lines to identify multiple opportunities for drug repurposing: Primary screen for Rh30 cells (AID 1347107). Further: series mostly up to about 46 µM; nearly all actives have a fitted effect of over 75% in size. An outline of the steps: as §3
The nature of assay [17]: qHTS of pediatric cancer cell lines to identify multiple opportunities for drug repurposing: Primary screen for Rh41 cells (AID 1347108). Further: nearly all actives have a fitted effect of over 70% in size. Further: potency means the concentration at half of the fitted maximal effect. In outline:
as §2

The nature of assay [18]: qHTS of pediatric cancer cell lines to identify multiple opportunities for drug repurposing: Primary screen for control Hh wild type fibroblast cells (AID 1347106).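 Further: series mostly up to about 46 µM; a drop in luminescence marks cytotoxicity and a rise apparent proliferation; nearly all actives have a fitted effect of over 55% in size.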 An outline of the steps: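 Cells (500-1,000/well) in growth media were settled 5 h at 37 degrees C, then given compounds for 48 h. Viability was read as CellTiter-Glo luminescence. Primary runs used MIPE at 11 points (0.78 nM-46 µM) and NPC at 8 points (0.59 nM-46 µM); follow-ups used 11 points.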

The nature of assay [19]: qHTS of pediatric cancer cell lines to identify multiple opportunities for drug repurposing: Primary screen for DAOY cells (AID 1347090). Further: nearly all actives have a fitted effect of over 55% in size. Further: potency means the concentration at half of the fitted maximal effect. In outline: as §1
Assay [20] in a line: qHTS of pediatric cancer cell lines to identify multiple opportunities for drug repurposing: Confirmatory screen for NB1643 cells (AID 1347109). Further: nearly all actives have a fitted effect of over 45% in size. Further: potency means the concentration at half of the fitted maximal effect. An outline of the steps:
as §3

The structures appear in SMILES notation. Several values for one entry are separate records, joined by “and”; a condition that tells them apart may be missing. Equal entries are not always repeated. Inconclusive results are not listed. Activity calls are given as the source filed them. The call rests on the fitted dose curve; in most records, active means well fitted curve in the direction sought with a large enough effect; inconclusive means small, poorly fitted or top-dose-only effect, or another doubt; inactive means no such curve, though single readings can be large; an effect the other way counts as inactive or inconclusive.

As for `CC(C)NCC(O)COc1ccc(COCCOC(C)C)cc1` (centres undefined), the Potency entry in [1], in assay [2], in assay [3], in assay [4], in [5] and in assay [6] was “inactive” each time. The Potency result in assay [7], in assay [8], in [9], in assay [10], in [11] and in assay [12] was “inactive” in each case. In addition, the Potency result in assay [13], in assay [14], in assay [15], in assay [16] and in assay [17] was “inactive” throughout.
In the case of `CN(C)c1ccc(Nc2nc(N)n(C(=O)c3c(F)cccc3F)n2)cc1`, the Potency was 16.6 µM (active) in assay [1]; 2.35 µM (active) in assay [2]; 0.469 µM (active) in [3]; 16.6 µM (active) in assay [7]; 3.83 µM (active) in assay [8]; 11.8 µM (active) in assay [9]. The results for the Potency in [10] and in assay [15] were 0.833 µM (active) and 18.7 µM (active), respectively. Moreover, the Potency result in [12], in assay [18], in assay [16] and in assay [17] was “inactive” each time.
For the compound `O=C(Nc1nc2ccccc2n1CCN1CCOCC1)c1cccc([N+](=O)[O-])c1`, the Potency in assay [1] is 14.8 µM (active); in assay [2], 3.72 µM (active); in [3], 3.32 µM (active); in [4], 7.69 µM (active); in assay [5], 7.43 µM (active); in assay [8], 24.1 µM (active). Moreover, the Potency was 7.43 µM (active) in assay [9], 3.72 µM (active) in assay [10], 21.7 µM (active) in assay [11] and 18.7 µM (active) in [17]. Also, the Potency result in assay [6] is “inactive”.
For `CC1(C)CNc2cc(NC(=O)c3cccnc3NCc3ccncc3)ccc21`, the Potency in assay [19] is 1.18 µM (active); in assay [5], 9.35 µM (active); in assay [10] it was 20.9 µM (active). In addition, the Potency result in assay [6], in assay [14] and in assay [16] was “inactive” throughout.
Turning to `COc1ccc(-c2ccc3c(N4CCOC[C@H]4C)nc(N4CCOC[C@H]4C)nc3n2)cc1CO`, the Potency in assay [1] is 0.0083 µM (active); in assay [2], 0.0235 µM (active); in assay [3], 0.0047 µM (active); in [4] it was 0.0544 µM (active); in [5], 0.0332 µM (active); in assay [7], 0.469 µM (active). Also, the Potency in assay [12] was 0.132 µM (active); in [13], 0.0544 µM (active); in [14], 37.2 nM (active); in [15] it was 0.0187 µM (active); in assay [17] it was 0.0418 µM (active). The Potency entry in assay [8] and in assay [16] was “inactive” in each case.
Regarding `CCn1c(-c2nonc2N)nc2c(C#CC(C)(C)O)ncc(OC[C@H]3CCCNC3)c21`, the Potency in assay [1] is 23.5 µM (active); in assay [2] it was 11.8 µM (active); in assay [3], 0.469 µM (active); in [5] it was 18.7 µM (active); in assay [9] it was 18.7 µM (active); in assay [10], 5.26 µM (active). The Potency in assay [14] is 23500 nM (active). Besides, the Potency result in [6], in assay [11], in assay [12], in assay [18] and in assay [16] was “inactive” in each case.
Regarding `O=C(C1CC1)N1CC[C@@H](Cn2c(-c3ccc(-c4ccc5occc5c4)cc3)nc3cnccc32)C1`, the Potency in [1] was 8.33 µM (active); in assay [3], 18.7 µM (active); in assay [5], 13.2 µM (active). Moreover, the Potency entry in [2], in assay [6], in assay [7], in assay [8], in [9] and in assay [12] was “inactive” throughout. For the same compound, the Potency entry in [13], in assay [14], in assay [15], in assay [16] and in assay [17] was “inactive” in each case.
With `CN(C)C(=O)c1ccc(S(=O)(=O)c2ccc(NC(=O)[C@@](C)(O)C(F)(F)F)c(Cl)c2)cc1`, the Potency entry in assay [1], in assay [5], in assay [6], in assay [8], in [10] and in assay [12] was “inactive” in each case. The Potency entry in [18] and in assay [16] was “inactive” throughout. Besides, the Potency in [2] was 18.7 µM (active); in assay [3], 16.6 µM (active); in assay [11] it was 13.7 µM (active).
For the compound `CO[C@@H]1[C@H](N(C)C(=O)c2ccccc2)C[C@H]2O[C@]1(C)n1c3ccccc3c3c4c(c5c6ccccc6n2c5c31)C(=O)NC4`, the Potency in assay [1] is 0.833 µM (active); in assay [2], 0.935 µM (active); in assay [3], 0.662 µM (active); in [6] it was 3.72 µM (active); in [7] it was 0.833 µM (active); in [8], 1.92 µM (active). Further, the Potency was 0.526 µM (active) in [10]; 1.32 µM (active) in assay [12]; 2.17 µM (active) in [13]; 0.743 µM (active) in assay [15]; 3.29 µM (active) in [20]. For the same compound, the Potency result in [14], in assay [16] and in assay [17] was “inactive” in each case.
Turning to `CCN(CC)CCCC(C)Nc1ccnc2cc(Cl)ccc12` (centres undefined), the Potency result in assay [1], in [5], in [6], in [12], in assay [18] and in assay [16] was “inactive” throughout. Further, the Potency entry in assay [17] and in [20] was “inactive” each time. Further, the Potency is 2.96 µM (active) in assay [2]; 0.0372 µM (active) in assay [3]; 1.48 µM (active) in assay [9]; 3.43 µM (active) in assay [11]; 8.63 µM (active) in assay [13]; 13 µM (active) and 6.62 µM (active) in [14]. Also, the Potency in [15] was 11.8 µM (active).
Regarding `CCN(c1ccccc1)c1cc(NC)[n+](C)c(C)n1`, the Potency entry in [19], in assay [3], in assay [6], in assay [7], in assay [9] and in assay [11] was “inactive” in each case. The Potency entry in assay [12], in assay [14], in [15], in [16] and in assay [17] was “inactive” throughout.
Consider `CCCn1c(=O)c2[nH]c(C34CC5CC3C[C@@H](C5)C4)nc2n(CCC)c1=O`, for which the Potency in assay [1] is 16.6 µM (active); in assay [2], 18.7 µM (active); in assay [3], 10.5 µM (active). Moreover, the Potency result in [4], in [6], in assay [8], in assay [11] and in [18] was “inactive” throughout.
Consider `N#CC[C@H](C1CCCC1)n1cc(-c2ncnc3[nH]ccc23)cn1`, for which the Potency result in assay [1], in assay [5], in [6], in assay [7], in [8] and in [11] was “inactive” each time. Also, in assay [18], the Potency result was “inactive”. Moreover, the Potency in assay [2] was 23.5 µM (active); in assay [3], 23.5 µM (active); in assay [9], 14.8 µM (active); in [10] it was 18.7 µM (active).
For `CCc1cncnc1N1CCN(Cc2nc3ccc(C(F)(F)F)cc3[nH]2)CC1`, the Potency entry in assay [1], in assay [6] and in [18] was “inactive” each time. In addition, the Potency was 29.6 µM (active) in [2], 23.5 µM (active) in assay [3] and 12.2 µM (active) in assay [11].
In the case of `O=C(O)CCc1ccc(NCc2cccc(Oc3ccccc3)c2)cc1`, the Potency result in assay [1], in [2], in [3], in [4], in assay [5] and in assay [6] was “inactive” each time. Besides, the Potency entry in assay [7], in [8], in assay [9], in assay [10], in assay [11] and in assay [12] was “inactive” throughout. The Potency result in [13], in assay [14], in assay [15], in assay [18], in [16] and in [17] was “inactive” in each case.

The values above are taken from PubChem BioAssay (NCATS).
